Experimental data reported in the supplement of paper PMC7411054.
Where a name gives a salt, the structure may show the parent alone.

Columns and labels:
Assay in all cases: phenotypically active (imaging signature differs from DMSO and reproducible) at any of 0.3-9 uM (binary (1 = active, 0 = inactive)); higher = active
Conditions in all cases: treatment time: 24 h
A549-ACTB-RAB5A = test system: A549-ACTB-RAB5A
Summary of the method: (§1)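 The reporter lines, fifteen in total and built by gene editing in A549, HepG2 and WPMY1 cells, used BFP for segmentation alongside GFP and RFP/FusionRed markers. Each was treated at 0.3, 1, 3 or 9 µM for 24 h in four wells and then imaged live, with live-cell features normalised to solvent control wells. Deviation meant ≥3 of 4 wells beyond the 95th percentile of control Euclidean distances; reproducibility meant a median replicate Pearson correlation above the 95th percentile of non-replicates. Only conditions meeting both were scored as phenotypically active.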

A549-CANX-COX4 = test system: A549-CANX-COX4
Summary of the method: as §1

A549-GM130-SQSTM1 = test system: A549-GM130-SQSTM1
Summary of the method: as §1

A549-TP53BP1-CLTA = test system: A549-TP53BP1-CLTA
Summary of the method: as §1

A549-TUBA1B-RELA = test system: A549-TUBA1B-RELA
Summary of the method: as §1

HepG2-ACTB-RAB5A = test system: HepG2-ACTB-RAB5A
Summary of the method: as §1

HepG2-CANX-COX4 = test system: HepG2-CANX-COX4
Summary of the method: as §1

HepG2-GM130-SQSTM1 = test system: HepG2-GM130-SQSTM1
Summary of the method: as §1

HepG2-TP53BP1-CLTA = test system: HepG2-TP53BP1-CLTA
Summary of the method: as §1

HepG2-TUBA1B-RELA = test system: HepG2-TUBA1B-RELA
Summary of the method: as §1

WPMY1-ACTB-RAB5A = test system: WPMY1-ACTB-RAB5A
Summary of the method: as §1

WPMY1-CANX-COX4 = test system: WPMY1-CANX-COX4
Summary of the method: as §1

WPMY1-GM130-SQSTM1 = test system: WPMY1-GM130-SQSTM1
Summary of the method: as §1

WPMY1-TP53BP1-CLTA = test system: WPMY1-TP53BP1-CLTA
Summary of the method: as §1

WPMY1-TUBA1B-RELA = test system: WPMY1-TUBA1B-RELA
Summary of the method: as §1

Measured: phenotypically active

CNC(C)(C)Cc1ccccc1 [mephentermine]
inactive: A549-ACTB-RAB5A 0 | A549-CANX-COX4 0 | A549-GM130-SQSTM1 0 | A549-TP53BP1-CLTA 0 | A549-TUBA1B-RELA 0 | HepG2-ACTB-RAB5A 0 | HepG2-CANX-COX4 0 | HepG2-GM130-SQSTM1 0 | HepG2-TP53BP1-CLTA 0 | HepG2-TUBA1B-RELA 0 | WPMY1-ACTB-RAB5A 0 | WPMY1-CANX-COX4 0 | WPMY1-GM130-SQSTM1 0 | WPMY1-TP53BP1-CLTA 0 | WPMY1-TUBA1B-RELA 0

N[C@H]1C[C@@H]1c1ccccc1 [tranylcypromine]
inactive: A549-ACTB-RAB5A 0 | A549-CANX-COX4 0 | A549-GM130-SQSTM1 0 | A549-TP53BP1-CLTA 0 | A549-TUBA1B-RELA 0 | HepG2-ACTB-RAB5A 0 | HepG2-CANX-COX4 0 | HepG2-GM130-SQSTM1 0 | HepG2-TP53BP1-CLTA 0 | HepG2-TUBA1B-RELA 0 | WPMY1-ACTB-RAB5A 0 | WPMY1-CANX-COX4 0 | WPMY1-GM130-SQSTM1 0 | WPMY1-TP53BP1-CLTA 0 | WPMY1-TUBA1B-RELA 0

COc1ccc(OC)c(C(O)C(C)N)c1 (stereo not given) [methoxamine]
inactive: A549-ACTB-RAB5A 0 | A549-CANX-COX4 0 | A549-GM130-SQSTM1 0 | A549-TP53BP1-CLTA 0 | A549-TUBA1B-RELA 0 | HepG2-ACTB-RAB5A 0 | HepG2-CANX-COX4 0 | HepG2-GM130-SQSTM1 0 | HepG2-TP53BP1-CLTA 0 | HepG2-TUBA1B-RELA 0 | WPMY1-ACTB-RAB5A 0 | WPMY1-CANX-COX4 0 | WPMY1-GM130-SQSTM1 0 | WPMY1-TP53BP1-CLTA 0 | WPMY1-TUBA1B-RELA 0

O=C1C[C@@H]2OCC=C3C[N+]4([O-])CC[C@]56c7ccccc7N1[C@H]5[C@H]2[C@H]3C[C@@H]64 (stereo not given in full) [Genostrychnine base]
inactive: A549-ACTB-RAB5A 0 | A549-CANX-COX4 0 | A549-GM130-SQSTM1 0 | A549-TP53BP1-CLTA 0 | A549-TUBA1B-RELA 0 | HepG2-ACTB-RAB5A 0 | HepG2-CANX-COX4 0 | HepG2-GM130-SQSTM1 0 | HepG2-TP53BP1-CLTA 0 | HepG2-TUBA1B-RELA 0 | WPMY1-ACTB-RAB5A 0 | WPMY1-CANX-COX4 0 | WPMY1-GM130-SQSTM1 0 | WPMY1-TP53BP1-CLTA 0 | WPMY1-TUBA1B-RELA 0

COc1ccc2c(c1OC)C(=O)O[C@@H]2[C@H]1c2cc3c(cc2CCN1C)OCO3 [Hydrastine]
inactive: A549-ACTB-RAB5A 0 | A549-CANX-COX4 0 | A549-GM130-SQSTM1 0 | A549-TP53BP1-CLTA 0 | A549-TUBA1B-RELA 0 | HepG2-ACTB-RAB5A 0 | HepG2-CANX-COX4 0 | HepG2-GM130-SQSTM1 0 | HepG2-TP53BP1-CLTA 0 | HepG2-TUBA1B-RELA 0 | WPMY1-ACTB-RAB5A 0 | WPMY1-CANX-COX4 0 | WPMY1-GM130-SQSTM1 0 | WPMY1-TP53BP1-CLTA 0 | WPMY1-TUBA1B-RELA 0

N#CC(O[C@@H]1O[C@H](CO[C@@H]2O[C@H](CO)[C@@H](O)[C@H](O)[C@H]2O)[C@@H](O)[C@H](O)[C@H]1O)c1ccccc1 (stereo not given in full) [Amygdalin]
inactive: A549-ACTB-RAB5A 0 | A549-CANX-COX4 0 | A549-GM130-SQSTM1 0 | A549-TP53BP1-CLTA 0 | A549-TUBA1B-RELA 0 | HepG2-ACTB-RAB5A 0 | HepG2-CANX-COX4 0 | HepG2-GM130-SQSTM1 0 | HepG2-TP53BP1-CLTA 0 | HepG2-TUBA1B-RELA 0 | WPMY1-ACTB-RAB5A 0 | WPMY1-CANX-COX4 0 | WPMY1-GM130-SQSTM1 0 | WPMY1-TP53BP1-CLTA 0 | WPMY1-TUBA1B-RELA 0

N#CC(C#N)=Cc1ccc(O)c(O)c1
inactive: A549-ACTB-RAB5A 0 | A549-CANX-COX4 0 | A549-GM130-SQSTM1 0 | A549-TP53BP1-CLTA 0 | A549-TUBA1B-RELA 0 | HepG2-ACTB-RAB5A 0 | HepG2-CANX-COX4 0 | HepG2-GM130-SQSTM1 0 | HepG2-TP53BP1-CLTA 0 | HepG2-TUBA1B-RELA 0 | WPMY1-ACTB-RAB5A 0 | WPMY1-CANX-COX4 0 | WPMY1-GM130-SQSTM1 0 | WPMY1-TP53BP1-CLTA 0 | WPMY1-TUBA1B-RELA 0

CN1C(CC(O)c2ccccc2)CCCC1CC(O)c1ccccc1 (stereo not given) [Lobelanidine hydrochloride]
inactive: A549-ACTB-RAB5A 0 | A549-CANX-COX4 0 | A549-GM130-SQSTM1 0 | A549-TP53BP1-CLTA 0 | A549-TUBA1B-RELA 0 | HepG2-ACTB-RAB5A 0 | HepG2-CANX-COX4 0 | HepG2-GM130-SQSTM1 0 | HepG2-TP53BP1-CLTA 0 | HepG2-TUBA1B-RELA 0 | WPMY1-ACTB-RAB5A 0 | WPMY1-CANX-COX4 0 | WPMY1-GM130-SQSTM1 0 | WPMY1-TP53BP1-CLTA 0 | WPMY1-TUBA1B-RELA 0

C=C1[C@H]2C[C@@]3([C@@H]1O)[C@@H](C[C@@H]2O)[C@]12[C@@H]4C[C@H]3[C@H]1N(CC)C[C@]4(C)CC[C@@H]2O [Napelline]
inactive: A549-ACTB-RAB5A 0 | A549-CANX-COX4 0 | A549-GM130-SQSTM1 0 | A549-TP53BP1-CLTA 0 | A549-TUBA1B-RELA 0 | HepG2-ACTB-RAB5A 0 | HepG2-CANX-COX4 0 | HepG2-GM130-SQSTM1 0 | HepG2-TP53BP1-CLTA 0 | HepG2-TUBA1B-RELA 0 | WPMY1-ACTB-RAB5A 0 | WPMY1-CANX-COX4 0 | WPMY1-GM130-SQSTM1 0 | WPMY1-TP53BP1-CLTA 0 | WPMY1-TUBA1B-RELA 0

C=C[C@]12CN(C)[C@@H]3[C@H]4CO[C@H](C[C@H]41)[C@]1(C(=O)Nc4ccccc41)[C@@H]32 [Gelsemine]
inactive: A549-ACTB-RAB5A 0 | A549-CANX-COX4 0 | A549-GM130-SQSTM1 0 | A549-TP53BP1-CLTA 0 | A549-TUBA1B-RELA 0 | HepG2-ACTB-RAB5A 0 | HepG2-CANX-COX4 0 | HepG2-GM130-SQSTM1 0 | HepG2-TP53BP1-CLTA 0 | HepG2-TUBA1B-RELA 0 | WPMY1-ACTB-RAB5A 0 | WPMY1-CANX-COX4 0 | WPMY1-GM130-SQSTM1 0 | WPMY1-TP53BP1-CLTA 0 | WPMY1-TUBA1B-RELA 0
